Source: PubChem
Rows were chosen to be rich in hits. Some 19% of all compounds tested hit in one or more screens of this group.
TDP1 cell noCPT: qHTS for Inhibitors of human tyrosyl-DNA phosphodiesterase 1 (TDP1): qHTS in cells in absence of CPT; DT40 Tdp1-/- hTDP1 cells, no CPT, ATP luminescence, 48 h; Potency, µM (doses to about 46.2 µM), without a hit: at the top dose activity change, negative = growth inhibition, usual class: inhibitors; hit rate 15% among 420,000; AID 686978, 2013; also: potency is read from the fitted curve at half-maximal effect; nearly all actives have a fitted effect of over 55% in size
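Chicken DT40 Tdp1-/- cells stably complemented with human TDP1 were seeded at 400 cells/well with DMSO in place of 20 nM camptothecin. After compound pinning, cells grew at least 48 hr at 37 °C; viability read by CellTiter-Glo luminescence.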
HT1080 IDH1KD tx: qHTS for induction of synthetic lethality in tumor cells producing 2HG: qHTS for the HT-1080-IDH1KD cell line; HT-1080 IDH1 knockdown viability, ATP luminescence, 48 h; Potency, µM (doses to about 46.1 µM), inactives show at the highest dose activity, negative = toxicity, usual class: cytotoxic; hit rate 2% among 360,000;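 also: potency is read from the fitted curve at half-maximal effect; 0% = DMSO wells and -100% = cell-free medium wells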
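Cytotoxicity counter-line: IDH1KD HT-1080, 48 h, CellTiter-Glo. Curves classed by r2, magnitude and activity.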
TDP1 cell CPT: qHTS for Inhibitors of human tyrosyl-DNA phosphodiesterase 1 (TDP1): qHTS in cells in presence of CPT. Potency, µM (series often up to 46.2 µM), inactives show at the top dose activity change, negative = growth inhibition, usual class: inhibitors. hit rate 12% among 420,000. chicken DT40 Tdp1-/-;hTDP1 cells + 20 nM CPT, ATP luminescence, 48 h; also: potency is read from the fitted curve at half-maximal effect; nearly all actives have a fitted effect of over 55% in size
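Cell growth measured by CellTiter-Glo luminescence after a minimum 48 h, 37 C compound exposure with 20 nM CPT in Tdp1-knockout DT40 cells stably expressing hTDP1, seeded 400/well; qHTS titration format.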
IL1B secr inh: qHTS for Inhibitors of Inflammasome Signaling: IL-1-beta AlphaLISA Primary Screen; AID 743279, 2014; THP-1 LPS/ATP IL-1B secretion, AlphaLISA, 16 h; active compounds read low; hit rate 4.7% among 360,000; activity change, % at 57.5 µM; in the data active = activity change below about -50%; inconclusive = mostly about -30% to -49%
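THP-1 cells pretreated 1 hr with compounds (up to 57.5 uM final), then stimulated with LPS (250 ng/mL final) plus ATP (1.25 mM final); secreted IL-1B measured by AlphaLISA after 16 hr, decreased signal indicating inhibition.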
uPA generation: qHTS for Inhibitors of Cell Surface uPA Generation. cell surface uPA generation assay, qHTS. Potency, µM (series often up to 38.3 µM), for the others: at the highest dose activity change, negative = inhibition, hits mostly inhibitors. hit rate 0.31% among 330,000; active = well fitted inhibition curve with a large enough effect; inconclusive = small, poorly fitted or top-dose-only effect; inactive = no such curve, though single readings can be large or run the other way; tested in mouse RAW 264.7 cells; also: potency is read from the fitted curve at half-maximal effect; nearly all actives have a fitted effect of over 55% in size
HT1080NT lethal: qHTS for induction of synthetic lethality in tumor cells producing 2HG: qHTS for the HT-1080-NT fibrosarcoma cell line | AID 686970, 2013 | Potency, µM (titrated, usually from 46.1 µM), for inactives: at the highest dose activity, negative = less viability, actives largely listed as cytotoxic | HT-1080-NT fibrosarcoma viability, CellTiter-Glo ATP luminescence, 48 h | hit rate 1.6% among 360,000;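 also: NT is the 2HG producing partner of a matched IDH1 knockdown line; potency is read from the fitted curve at half-maximal effect; 0% = DMSO-treated cells and -100% = media-only wells without cells; nearly all actives have a fitted effect of over 55% in size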
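750 cells/well, RPMI + 5% FBS; 2 h settle, compound pin-transfer, 48 h at 37 degrees C. CellTiter-Glo 10 min RT, luminescence. Normalized to DMSO and media-only wells.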
The depositor's hits bear a star; ? = inconclusive; · = not tested or not shown; [ ] = remark or other dose. Unless noted, calls follow the shape of the dose curve; as a rule, active = well fitted curve in the direction sought with a large enough effect; inconclusive = small, poorly fitted or top-dose-only effect, or another doubt; inactive = no such curve, though single readings can be large; an effect the other way counts as inactive or inconclusive. Unless noted, % is scaled to controls: 0 for no effect and ±100 for the full control effect.

SMILES	TDP1 cell noCPT	HT1080 IDH1KD tx	TDP1 cell CPT	IL1B secr inh	uPA generation	HT1080NT lethal
CCc1nnc(NC(=O)CCC(=O)Nc2ccc(Cl)cc2)s1	14%	0%	35%	-1	-2%	6%
COc1ccc(C2=NN(C(=O)CN3CCCC3)C(c3ccc(OC)cc3)C2)cc1 (stereo not drawn)	-29%	-5%	-13%	-62*	-1%	-1%
CC(=O)Nc1ccc(NC(=O)c2ccc(OCc3c(C)noc3C)cc2)cc1	-9%	21%	-20%	7	3%	2%
CCOC(=O)c1ccc(N2C(=O)c3n[nH]c(-c4ccco4)c3C2c2ccc(O)c(OCC)c2)cc1 (stereo not drawn)	15µM*	·	16µM*	·	·	·
CC1CCCCN1C(=O)COC(=O)/C=C/c1ccc2ccccc2n1 (stereo not drawn)	?	-12%	?	-54*	?	-25%
Cc1ccc(Nc2nc(N)nc(COC(=O)c3ccc(Br)o3)n2)cc1	?	-2%	?	-7	-17%	-15%
O=C(Nc1ccc(-c2nc3ccccc3o2)c(O)c1)c1ccccc1	18µM*	·	?	·	·	·
Cc1c(CCOC(=O)c2cc([N+](=O)[O-])cc([N+](=O)[O-])c2)sc[n+]1CC(=O)c1ccc(Br)cc1	?	-21%	?	-97*	-5%	-1%
COc1cc(OC)cc(-c2c(-c3cccs3)c3cc(-c4ccc5c(c4)OCO5)ccc3n2C)c1	?	29%	?	-6	9%	21%
CSc1cccc(NC(=O)C2(S(=O)(=O)c3ccc(C)cc3)CC2)c1	-21%	0%	0%	-9	0%	21%
CCCNC(=O)C1(C)CCCN(Cc2cccn2C)C1 (stereo not drawn)	1%	12%	-30%	-11	·	3%
CCCN(CCC)CCCNC(=O)C1CCC(CNS(=O)(=O)c2ccc(NC(C)=O)cc2)CC1 (stereo not drawn)	-13%	·	10%	·	·	·
CNC[C@@H](C)NC[C@@H](Cc1ccccc1)NCCc1ccccc1	4.6µM*	-22%	8.2µM*	?	-8%	?
C=CCOC(=O)/C=C/C(=O)NC(N)=O	16µM*	-2%	10µM*	-20	7%	3%
COC(=O)CC(=O)Cc1nc(N)nc(Nc2ccc(C)c(C)c2)n1	-20%	4%	-8%	26	4%	0%
COc1ccc(S(=O)(=O)N(C)C[C@@H]2Oc3cc(C#CC4CCCCC4)ccc3S(=O)(=O)N([C@@H](C)CO)C[C@@H]2C)cc1	18µM*	?	18µM*	-52*	·	-26%
CCCCCCCC(=O)N/N=C/c1ccc(Br)cc1	15µM*	-27%	?	-9	·	6%
CCOc1ccc(S(=O)(=O)N2CCCC(C(=O)NCc3cccnc3)C2)cc1 (stereo not drawn)	?	-2%	-23%	12	-1%	-3%
COc1ccc(CC(N)c2csc(Nc3ccc(C(C)=O)cc3)n2)cc1 (stereo not drawn)	21µM*	?	26µM*	-14	·	?
CCCC(=O)N1CCC1(C)C(=O)Nc1ccc2nccnc2c1 (stereo not drawn)	-20%	10%	?	9	·	11%
Cc1[nH][nH]c(=O)c1N=Nc1ccc(Br)c(Cl)c1	23µM*	7%	?	35	-4%	11%
O=C(NC(=S)N1CCN(c2ccc(F)cc2)CC1)c1ccccc1	21µM*	-3%	?	-9	·	-16%
CN(C)CCNC(=O)c1c(NC(=O)c2ccccc2)sc2c1CCCC2	26µM*	-12%	?	·	?	-11%
Cc1cn(CC(=O)NCc2nc3ccccc3[nH]2)c(=O)[nH]c1=O	1%	2%	-9%	20	·	13%
Cc1ccc(-n2c(SCC(=O)N3CCC(C)CC3)nc3c([nH]c4ccccc43)c2=O)cc1	-23%	·	-24%	·	·	·
SMILES	TDP1 cell noCPT	HT1080 IDH1KD tx	TDP1 cell CPT	IL1B secr inh	uPA generation	HT1080NT lethal
Cc1nn(CC(=O)NCC(C)c2ccccc2)c(=O)c2cccn12 (stereo not drawn)	4%	11%	4%	9	1%	8%
COC(=O)[C@@]12C[C@@H](CC(=O)NCc3cccc(C(F)(F)F)c3)C(=O)N(Cc3ccc4c(c3)OCO4)C1=CCC(C)(C)C2	18µM*	21µM*	?	-71*	·	13µM*
C=CCN1C=C2C(=O)C(C)(OC(=O)C3CCCC3)C(=O)C(c3ccccc3)=C2C=C1CCCC(=O)OC (stereo not drawn)	-18%	4%	-15%	10	-1%	7%
O=c1c(-c2ccco2)[n+]([O-])c2ccccc2n1OCc1c(F)cccc1F	?	1%	5%	10	0%	1%
Cc1cccnc1C(NC(=O)C1CCN(CCCOc2ccc(F)cc2)CC1)c1ccccc1 (stereo not drawn)	21µM*	?	?	?	·	?
CCNc1ncc2ncc(=O)n(C)c2n1	-29%	·	?	·	·	·
O=C(Nc1ccc(-c2nc3cccnc3s2)cc1)C1CCCO1 (stereo not drawn)	21µM*	-27%	23µM*	11	2.5µM*	-22%
O=C(CCC1N=C2c3ccccc3N=C(SCC(=O)Nc3ccccc3F)N2C1=O)NCc1cccs1 (stereo not drawn)	-27%	·	-24%	·	·	·
COc1ccccc1C(CNC(=O)c1cccc(S(=O)(=O)Nc2ccc(F)cc2)c1)N1CCCC1 (stereo not drawn)	21µM*	-11%	?	-2	-3%	-6%
O=C(Cn1cc([N+](=O)[O-])nc1[N+](=O)[O-])N1CCN(c2ccccc2)CC1	?	26µM*	16µM*	?	-6%	-21%
Cc1ccc(NC(=O)CN(C)CC(=O)Nc2ccc(F)c(Cl)c2)cc1	-2%	-9%	-20%	-29	-38%	6%
COc1ccc(C(C#N)CC(=O)c2ccc(OC)c(OCc3ccccc3)c2)cc1OC (stereo not drawn)	21µM*	0%	15µM*	-30	·	9%
Cc1cnc(CNc2ncncc2-c2cccc(C#N)c2)cn1	0%	·	-6%	·	·	·
CCc1noc(-c2ccc(NC(C)c3ccccc3)c([N+](=O)[O-])c2)n1 (stereo not drawn)	?	·	18µM*	·	·	·
Cc1cc2cc(C)c3nnc(SCC(=O)NCc4ccc5c(c4)OCO5)n3c2cc1C	-26%	3%	?	-12	1%	14%
CC1CCCC(C)N1C(=O)COC(=O)c1cncc(Br)c1 (stereo not drawn)	-8%	15%	-23%	14	5%	-2%
